Holding throughout (assay): NCI-60 one-dose screen, 48 h (100 = growth as untreated, 0 = no growth, -100 = all killed)
Conditions in all cases: 10 µM unless noted

Assay [1] deals with T-47D breast.
For assay [2], the system named is BT-549 breast.
Assay [3] relates to MDA-MB-435 melanoma.
Assay [4] relates to SW-620 colon.
Assay [5] has as its system MCF7 breast.
The test system of assay [6] is HCT-116 colon.
Assay [7] relates to HCC-2998 colon.
For assay [8], the system named is KM12 colon.

This is part of a sample that, as a whole, favours compounds with a hit. Of some 83,000 tested, about 20% had one in any assay.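 Note: values are percent growth. 100 is the growth of untreated cells, values between 100 and 0 indicate rising inhibition; between -100 and 0 indicates cell death.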 Unmarked numbers belong to inactive results. The source made the active and inactive calls. The calls were made as follows: active = growth percent below 10; inactive = the rest.

Take `CCCCC(=O)c1ccco1`: the growth is 79.4% in assay [1]; 102% in assay [2]; 98.8% in assay [3]; 97% in assay [4]; 90.9% in assay [5]; 91.6% in assay [6]. Moreover, the growth in assay [7] is 94.3%; in assay [8], 106%.

In the case of `O=C1/C(=C/c2cccs2)SC(=S)N1CCCN1CCOCC1`, the growth in assay [1] was 67.4%; in assay [2], 102%; in assay [3], 92.1%; in assay [4], 101%; in assay [5] it was 73.8%; in assay [6], 87.8%. In addition, the growth was 112% in assay [7] and 96.8% in assay [8].

Take `C#CCOc1ccc2ncnc(Nc3ccc(NC(=O)CCl)cc3)c2c1`: the growth in assay [1] was 16.2%; in assay [2], -19.5% (active); in assay [3] it was 17.7%; in assay [4] it was -13.9% (active); in assay [5] it was 5.26% (active); in assay [6] it was 0.822% (active). Also, the growth in assay [7] is 65.2%; in assay [8] it was 8.97% (active).

With `Oc1c(Cl)cc(Cl)c2ccc(Cn3cc(-c4ccc(C(F)(F)F)cc4)nn3)nc12`, the growth in assay [1] was 55.4%; in assay [2] it was 77.7%; in assay [3] it was 59.5%; in assay [4], 7.74% (active); in assay [5], 29.4%; in assay [6], 8.81% (active). The growth in assay [7] is 105%; in assay [8], 101%.

For `Oc1ccc(CN2CCC(N3CCCCC3)CC2)c2cccnc12`, the growth in assay [1] was 15%; in assay [2] it was 38.9%; in assay [3], 18.7%; in assay [4], 30.2%; in assay [5], 11.8%; in assay [6], 18.9%. The growth in assay [7] was 32.2%; in assay [8] it was 30.8%.

Consider `O=C1c2cc(Cl)ccc2S(=O)(=O)c2c(NCCCNCCO)nc3ccccc3c21`, for which the growth in assay [1] was -60% (active); in assay [2], 21.7%; in assay [3], 2.67% (active); in assay [4] it was -74.6% (active); in assay [5], -16.2% (active); in assay [6], -78% (active). For the same compound, the values for the growth in assay [7] and in assay [8] were 78.5% and 20.1%, respectively.

For `O=C1/C(=C/c2ccc(F)cc2)COc2ccc(O)c(O)c21`, the growth in assay [1] is 4.43% (active); in assay [2], 3.57% (active); in assay [3], 1.65% (active); in assay [4] it was -44.8% (active); in assay [5], 17.7%; in assay [6] it was -3.28% (active). For the same compound, the figures for the growth in assay [7] and in assay [8] were 19.9% and 1.7% (active), respectively.

With `CCCCCCCCn1ccc2cc(NC(=O)CN3CCN(c4nc(C)cc(Cl)n4)CC3)ccc21`, the growth is 83.4% in assay [1]; 101% in assay [2]; 97.7% in assay [3]; 90.2% in assay [4]; 78.1% in assay [5]; 82.2% in assay [6]. Also, the growth in assay [7] is 103%; in assay [8] it was 91.9%.

`CCCCNc1ccc(C#N)c(OCCN(CC)CC)c1`: the growth was 104% in assay [1]; 98.2% in assay [2]; 104% in assay [3]; 109% in assay [4]; 93.8% in assay [5]; 104% in assay [6]. In addition, the results for the growth in assay [7] and in assay [8] were 108% and 112%, respectively.

In the case of `COc1ccc(/C=C2\COc3ccc(O)cc3C2=O)c(OC)c1OC`, the growth in assay [1] was 64.7%; in assay [2] it was 72.3%; in assay [3], 24.9%; in assay [4], 38.9%; in assay [5] it was 24.5%; in assay [6] it was 70.8%. In addition, the growth in assay [7] was 86.4%; in assay [8], 44.3%.

As for `N#CCSc1nnc2n(Cc3ccccc3)c(=O)c3c4c(sc3n12)CCCC4`, the growth in assay [1] was 111%; in assay [2] it was 98.7%; in assay [3] it was 107%; in assay [4], 109%; in assay [5], 98.9%; in assay [6], 92.7%. The values for the growth in assay [7] and in assay [8] were 105% and 101%, respectively.

Consider `N=C(N)c1ccc(-c2ccc(-c3ccc(F)cc3)o2)o1`, for which the growth in assay [1] is 21.4%; in assay [2], 55.3%; in assay [3], -76.9% (active); in assay [4] it was -36.7% (active); in assay [5], 10.5%; in assay [6], 2.27% (active). The growth in assay [7] is 18.4%; in assay [8], 7.92% (active).

Take `CC/C(=C(/c1ccc(Cl)cc1)c1ccc(OCCN2CCCC2)cc1)c1ccc(OC)cc1`: the growth in assay [1] was 43.7%; in assay [2], 85.8%; in assay [3], 73.5%; in assay [4], 60.2%; in assay [5], 18.5%; in assay [6], 65.9%. Besides, the growth in assay [7] is 71.1%; in assay [8] it was 56%.

As for `O=C1COCCN1c1ccc(Nc2nc(Cl)nc(OCc3cn(Cc4ccccc4)nn3)n2)cc1`, the growth in assay [1] is 68.6%; in assay [2], 90.3%; in assay [3] it was 96.2%; in assay [4] it was 88.6%; in assay [5], 62.4%; in assay [6], 91.9%. Besides, the figures for the growth in assay [7] and in assay [8] were 63.7% and 90.5%, respectively.

Take `O=S(=O)(Nc1ccc(Cl)cc1)c1ccc(-c2cnc(C3CC3)o2)cc1`: the growth in assay [1] was 22.6%; in assay [2], 51.8%; in assay [3], -3.04% (active); in assay [4] it was 17.4%; in assay [5], 18.7%; in assay [6], 21.2%. Besides, the figures for the growth in assay [7] and in assay [8] were 40.3% and 20.9%, respectively.

In the case of `COc1cc2c(c(OC)c1OC)-c1ccc(OC)c(=O)cc1[C@@H](NC(=O)CCl)CC2`, the growth was 73.7% in assay [1]; -48.8% (active) in assay [2]; 8% (active) in assay [3]; 21.3% in assay [4]; 18.1% in assay [5]; -39.3% (active) in assay [6]. In addition, the results for the growth in assay [7] and in assay [8] were 5.69% (active) and -10.3% (active), respectively.

As for `S=C1CCSC(=S)N1CCCN1C(=S)CCSC1=S`, the growth is 35% in assay [1]; 89.4% in assay [2]; 59.6% in assay [3]; 53% in assay [4]; 20.8% in assay [5]; 43% in assay [6]. The figures for the growth in assay [7] and in assay [8] were 96.2% and 82.7%, respectively.

For the compound `CCOC(=O)c1c(C)nc2c(c1N)CC(=O)N2Cc1cc(F)cc(Cl)c1`, the growth in assay [1] was 76.3%; in assay [2] it was 96.3%; in assay [3] it was 92%; in assay [4], 103%; in assay [5], 84.9%; in assay [6], 79.9%. The growth in assay [7] was 113%; in assay [8], 97%.

`O=C(/C=C/c1cccs1)c1ccc(Cl)nc1`: the growth is 97.3% in assay [1]; 101% in assay [2]; 94.2% in assay [3]; 105% in assay [4]; 67.7% in assay [5]; 91.1% in assay [6]. In addition, the growth is 111% in assay [7] and 104% in assay [8].

Regarding `O=C(O)CNC1=C(Cl)C(=O)c2ccccc2C1=O`, the growth in assay [1] is 78.1%; in assay [2], 87.5%; in assay [3], 102%; in assay [4], 102%; in assay [5] it was 81.8%; in assay [6] it was 100%. Further, the growth is 114% in assay [7] and 104% in assay [8].

Take `O=C(Nc1cccnc1Nc1ccc(F)cc1)c1cn(Cc2cccc(Oc3ccccc3)c2)nn1`: the growth in assay [1] was 65.4%; in assay [2], 69.8%; in assay [3], -32.4% (active); in assay [4], 56.5%; in assay [5], 40.1%; in assay [6], 68.8%. Also, the growth in assay [7] was 84.8%; in assay [8], 55.9%.

For the compound `CCOC(=O)c1cn2ncnc(Oc3ccc(NC(=O)NC4CCCCC4)c(Cl)c3)c2c1C`, the growth in assay [1] is 85%; in assay [2] it was 90.4%; in assay [3], 85.6%; in assay [4] it was 81.6%; in assay [5], 51.7%; in assay [6] it was 81.4%. Further, the growth in assay [7] was 94.6%; in assay [8], 96.9%.

As for `C#CCOc1cccc(Nc2ncnc3c(NC(=O)C=C)cccc23)c1`, the growth is 4.83% (active) in assay [1]; 8.49% (active) in assay [2]; 2.2% (active) in assay [3]; 15.2% in assay [4]; 16.4% in assay [5]; 6.27% (active) in assay [6]. In addition, the growth was 79% in assay [7] and 9.96% (active) in assay [8].

In the case of `O=C(Nc1nc2ccc(F)cc2s1)c1cccnc1Nc1ccc(Cl)cc1`, the growth in assay [1] was -0.413% (active); in assay [2] it was 31.8%; in assay [3], 29.2%; in assay [4], 49.8%; in assay [5], 17.7%; in assay [6], 14.2%. Besides, the growth in assay [7] was 31.1%; in assay [8] it was 31.3%.

With `COc1cc(-c2nc(SCC(C)C)nc(Nc3cccc4ccccc34)c2C#N)cc(OC)c1OC`, the growth in assay [1] is 70.3%; in assay [2], 110%; in assay [3], 99.3%; in assay [4], 95.3%; in assay [5], 94%; in assay [6], 37.7%. The growth in assay [7] is 118%; in assay [8], 97.5%.

On to `CCOC(=O)C1=C(NC)OCC1=O`, for which the growth in assay [1] was 110%; in assay [2], 102%; in assay [3] it was 110%; in assay [4], 100%; in assay [5], 103%; in assay [6], 108%. Further, the values for the growth in assay [7] and in assay [8] were 102% and 105%, respectively.

Turning to `Cc1ccc(/C=C2\CN(C(=O)OC(C)(C)C)C/C(=C\c3ccc(C)cc3)C2=O)cc1`, the growth in assay [1] is 61.1%; in assay [2], 99.9%; in assay [3], -44.4% (active); in assay [4], 5.21% (active); in assay [5] it was 15.7%; in assay [6] it was -44.4% (active). Further, the growth is 29.5% in assay [7] and -16% (active) in assay [8].

In the case of `COC1=CC(c2ccc[nH]2)=N/C1=C\c1[nH]c(C)c(C(=O)OCc2ccccc2)c1C`, the growth in assay [1] was -73.4% (active); in assay [2] it was -13.8% (active); in assay [3], -69.7% (active); in assay [4] it was -25.5% (active); in assay [5], -76.3% (active); in assay [6], -75.4% (active). In addition, the growth in assay [7] was -54.5% (active); in assay [8] it was -71.3% (active).

Regarding `c1ccc(C2=NN[C@H](c3cn(-c4ccccc4)nc3-c3ccccc3)C2)cc1`, the growth in assay [1] was 43.5%; in assay [2] it was 48.7%; in assay [3], 67%; in assay [4], 55.7%; in assay [5], 74.4%; in assay [6], 22.8%. Also, the growth in assay [7] is 64.6%; in assay [8] it was 62.8%.

With `CN(C)CCNc1nc2c3cc(Cl)ccc3nn2c2ccccc12`, the growth in assay [1] was 86.6%; in assay [2], 73%; in assay [3] it was 65.3%; in assay [4], 23.7%; in assay [5], 35.3%; in assay [6], 22.9%. In addition, the growth was 56.3% in assay [7] and 39.5% in assay [8].

With `CCOC(=O)C#Cc1c(C(=O)OCC)nnn1[C@@H]1O[C@H](CO)[C@H]2OC3(CCCCC3)O[C@H]21`, the growth is 13.2% in assay [1]; 94.2% in assay [2]; 79.7% in assay [3]; -70.9% (active) in assay [4]; 8.45% (active) in assay [5]; 66.5% in assay [6]. In addition, the growth in assay [7] is 85.4%; in assay [8] it was 94.5%.

On to `O=C(/C=C(/C=C/c1cccc2[nH]ccc12)OB(F)F)/C=C/c1cccc2[nH]ccc12`, for which the growth in assay [1] is 7.95% (active); in assay [2], -19.5% (active); in assay [3] it was -34.4% (active); in assay [4] it was 1.96% (active); in assay [5] it was 4.29% (active); in assay [6], -84.7% (active). The growth in assay [7] is -84.1% (active); in assay [8], -17.3% (active).

The values above are taken from PubChem BioAssay (NCI).
